These results are taken from PMC7862700, “An all-to-all approach to the identification of sequence-specific readers for epigenetic DNA modifications on cytosine”.

What all share (experiment): DAPPL (digital affinity profiling via proximity ligation, sequencing); 10 mM Tris-HCl pH 7.5, 50 mM NaCl, 1 mM DTT, 4% glycerol, room temperature, 30 min; GST-TFs on glutathione beads, 16-mer random dsDNA library, 0.1% formaldehyde crosslink after washing; high values mean tight binding
Test [1] addresses T1, FEV (Homo sapiens, UniProt Q99581 1-238).
T1 sequence: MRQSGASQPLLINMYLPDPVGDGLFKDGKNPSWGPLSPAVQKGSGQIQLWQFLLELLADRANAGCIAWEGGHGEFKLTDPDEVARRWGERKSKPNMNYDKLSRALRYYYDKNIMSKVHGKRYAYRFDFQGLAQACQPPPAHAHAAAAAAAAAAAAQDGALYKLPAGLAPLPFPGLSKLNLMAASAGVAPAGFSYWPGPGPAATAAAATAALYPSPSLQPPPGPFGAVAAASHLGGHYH
Conditions: protein: recombinant; tags: N-terminal GST; dsDNA, one strand shown. The procedure, abridged:
(§1)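 Human transcription factors carrying a GST fusion were produced in yeast, bound to glutathione beads, tagged with DNA barcodes and pooled together with a tag-only sample. Each pool was held with 200 nmole of a random double-stranded 16-mer DNA library in Tris/NaCl/DTT/glycerol buffer for 30 min at room temperature, then washed, crosslinked in 0.1% formaldehyde, proximity-ligated with BsaI/T4 ligase (1 h, 37 °C), PCR-amplified and sequenced on an Illumina NextSeq500. Binding signal is the read frequency of each hexamer for a given factor divided by its frequency in the tag-only sample.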

In test [2] the target is ETV5 (Homo sapiens, UniProt P41161 1-510). Conditions: protein: recombinant; tags: N-terminal GST; dsDNA, one strand shown. Summed up: as §1
Test [3] concerns the target HSF1 (Homo sapiens, UniProt Q00613 1-529). Conditions: protein: recombinant; tags: N-terminal GST; chain copies: 3; dsDNA, one strand shown. Summed up: as §1
Test [4] concerns the target T2, SPIC (Homo sapiens, UniProt Q8N5J4 1-248).
T2 sequence: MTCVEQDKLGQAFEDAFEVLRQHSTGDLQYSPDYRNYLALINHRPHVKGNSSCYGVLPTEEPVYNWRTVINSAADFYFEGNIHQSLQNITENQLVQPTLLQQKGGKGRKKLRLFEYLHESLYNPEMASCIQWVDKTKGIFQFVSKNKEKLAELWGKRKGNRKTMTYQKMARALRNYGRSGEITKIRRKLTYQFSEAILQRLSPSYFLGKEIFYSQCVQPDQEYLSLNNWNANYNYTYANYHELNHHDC
Conditions: protein: recombinant; tags: N-terminal GST; dsDNA, one strand shown. Summed up: as §1

The target of test [5] is ELF4 (Homo sapiens, UniProt Q99607 1-663). Conditions: protein: recombinant; tags: N-terminal GST; dsDNA, one strand shown. The procedure, abridged:
as §1

The target in test [6] is T3, ELK4 (Homo sapiens, UniProt P28324-2 1-405).
T3 sequence: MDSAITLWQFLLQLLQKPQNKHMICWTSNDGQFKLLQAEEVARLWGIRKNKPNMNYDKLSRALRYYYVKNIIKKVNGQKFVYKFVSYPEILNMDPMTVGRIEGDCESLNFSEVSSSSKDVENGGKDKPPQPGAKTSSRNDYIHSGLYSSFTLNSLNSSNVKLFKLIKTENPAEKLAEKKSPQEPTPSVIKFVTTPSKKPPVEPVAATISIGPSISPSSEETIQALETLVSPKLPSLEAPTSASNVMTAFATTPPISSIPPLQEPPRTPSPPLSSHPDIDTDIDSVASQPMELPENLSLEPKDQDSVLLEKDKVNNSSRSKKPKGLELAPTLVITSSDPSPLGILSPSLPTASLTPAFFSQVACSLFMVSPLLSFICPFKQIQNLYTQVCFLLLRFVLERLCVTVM
Conditions: protein: recombinant; tags: N-terminal GST; dsDNA, one strand shown. Summed up: as §1

Test [7] addresses T4, ETV2 (Homo sapiens, UniProt O00321 1-342).
T4 sequence: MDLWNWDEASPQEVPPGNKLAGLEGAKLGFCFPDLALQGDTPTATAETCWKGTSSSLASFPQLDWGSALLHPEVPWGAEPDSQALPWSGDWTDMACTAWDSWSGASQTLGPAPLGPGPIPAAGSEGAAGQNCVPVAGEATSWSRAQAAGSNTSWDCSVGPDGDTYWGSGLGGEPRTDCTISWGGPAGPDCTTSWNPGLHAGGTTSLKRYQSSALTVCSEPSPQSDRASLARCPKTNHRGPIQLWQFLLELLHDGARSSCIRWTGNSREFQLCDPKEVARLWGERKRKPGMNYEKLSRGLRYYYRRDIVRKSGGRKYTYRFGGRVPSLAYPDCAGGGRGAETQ
Conditions: protein: recombinant; tags: N-terminal GST; dsDNA, one strand shown. The procedure, abridged:
as §1

The target of test [8] is T5, ELF3 (Homo sapiens, UniProt P78545 1-371).
T5 sequence: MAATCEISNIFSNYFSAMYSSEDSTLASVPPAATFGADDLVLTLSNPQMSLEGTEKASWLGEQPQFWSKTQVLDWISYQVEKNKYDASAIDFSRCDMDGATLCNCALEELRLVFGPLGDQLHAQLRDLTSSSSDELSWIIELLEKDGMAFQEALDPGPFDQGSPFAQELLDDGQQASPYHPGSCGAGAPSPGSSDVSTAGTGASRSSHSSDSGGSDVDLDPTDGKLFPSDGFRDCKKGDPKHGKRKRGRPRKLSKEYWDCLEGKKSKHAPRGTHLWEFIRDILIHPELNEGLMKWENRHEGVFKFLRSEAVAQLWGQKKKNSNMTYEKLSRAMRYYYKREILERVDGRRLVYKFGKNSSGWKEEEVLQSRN
Conditions: protein: recombinant; tags: N-terminal GST; dsDNA, one strand shown. Summed up: as §1

In test [9] the target is CRX (Homo sapiens, UniProt O43186 1-299). Conditions: protein: recombinant; tags: N-terminal GST; dsDNA, one strand shown. The procedure, abridged: as §1
Test [10] deals with ETV1 (Homo sapiens, UniProt P50549 1-477). Conditions: protein: recombinant; tags: N-terminal GST; dsDNA, one strand shown. The procedure, abridged: as §1
For test [11], the target named is T6, ERF (Homo sapiens, UniProt P50548 1-548).
T6 sequence: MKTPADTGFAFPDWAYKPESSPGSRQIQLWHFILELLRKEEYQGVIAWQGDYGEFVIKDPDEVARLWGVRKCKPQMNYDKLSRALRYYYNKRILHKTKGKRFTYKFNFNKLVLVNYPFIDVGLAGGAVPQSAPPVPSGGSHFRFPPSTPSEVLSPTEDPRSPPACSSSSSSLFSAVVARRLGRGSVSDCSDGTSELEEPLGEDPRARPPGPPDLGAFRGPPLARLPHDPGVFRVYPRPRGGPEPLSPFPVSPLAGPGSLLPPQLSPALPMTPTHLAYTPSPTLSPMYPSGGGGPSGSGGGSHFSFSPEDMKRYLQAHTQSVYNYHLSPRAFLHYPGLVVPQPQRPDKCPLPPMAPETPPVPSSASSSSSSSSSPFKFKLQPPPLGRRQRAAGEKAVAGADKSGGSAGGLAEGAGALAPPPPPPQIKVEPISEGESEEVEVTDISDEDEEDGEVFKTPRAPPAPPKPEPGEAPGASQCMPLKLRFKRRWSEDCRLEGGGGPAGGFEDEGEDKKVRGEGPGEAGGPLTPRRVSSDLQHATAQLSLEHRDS
Conditions: protein: recombinant; tags: N-terminal GST; dsDNA, one strand shown. Summed up: as §1

Test [12] has as its target T7, ETV3L (Homo sapiens, UniProt Q6ZN32 1-361).
T7 sequence: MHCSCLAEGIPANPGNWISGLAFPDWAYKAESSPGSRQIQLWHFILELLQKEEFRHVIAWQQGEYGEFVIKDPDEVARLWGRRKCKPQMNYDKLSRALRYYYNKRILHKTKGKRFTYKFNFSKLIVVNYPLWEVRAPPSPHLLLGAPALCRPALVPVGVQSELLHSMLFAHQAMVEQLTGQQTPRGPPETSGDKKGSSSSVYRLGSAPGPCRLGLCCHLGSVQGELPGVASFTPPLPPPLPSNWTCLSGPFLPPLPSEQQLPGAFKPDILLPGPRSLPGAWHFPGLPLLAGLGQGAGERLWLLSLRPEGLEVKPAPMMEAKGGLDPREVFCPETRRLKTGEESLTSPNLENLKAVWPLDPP
Conditions: protein: recombinant; tags: N-terminal GST; dsDNA, one strand shown. The procedure, abridged: as §1

Test [13] deals with T8, ETS2 (Homo sapiens, UniProt P15036 1-469).
T8 sequence: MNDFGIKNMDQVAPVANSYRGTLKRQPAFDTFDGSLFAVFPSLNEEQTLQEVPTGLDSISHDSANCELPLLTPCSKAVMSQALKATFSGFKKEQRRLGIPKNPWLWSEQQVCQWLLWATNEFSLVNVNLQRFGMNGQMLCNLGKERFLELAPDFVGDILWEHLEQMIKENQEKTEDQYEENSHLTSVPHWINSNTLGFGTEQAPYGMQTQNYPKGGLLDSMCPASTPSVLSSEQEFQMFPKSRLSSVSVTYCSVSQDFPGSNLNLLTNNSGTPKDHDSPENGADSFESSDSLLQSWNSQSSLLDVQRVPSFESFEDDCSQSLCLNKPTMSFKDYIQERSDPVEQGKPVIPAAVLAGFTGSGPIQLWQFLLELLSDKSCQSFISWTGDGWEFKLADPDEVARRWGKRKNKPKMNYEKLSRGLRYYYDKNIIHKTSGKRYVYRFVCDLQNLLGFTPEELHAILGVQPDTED
Conditions: protein: recombinant; tags: N-terminal GST; dsDNA, one strand shown. The procedure, abridged:
as §1

For test [14], the target named is T9, SPDEF (Homo sapiens, UniProt O95238 1-335).
T9 sequence: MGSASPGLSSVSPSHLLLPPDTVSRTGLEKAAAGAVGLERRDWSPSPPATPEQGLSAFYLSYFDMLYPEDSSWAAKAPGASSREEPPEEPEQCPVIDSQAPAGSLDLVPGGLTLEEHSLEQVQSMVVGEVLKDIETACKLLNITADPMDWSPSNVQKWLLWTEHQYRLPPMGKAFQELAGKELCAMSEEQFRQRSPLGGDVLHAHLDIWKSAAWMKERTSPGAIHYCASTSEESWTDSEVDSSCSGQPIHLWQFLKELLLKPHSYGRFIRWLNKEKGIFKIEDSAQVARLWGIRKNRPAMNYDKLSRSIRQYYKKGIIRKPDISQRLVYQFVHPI
Conditions: protein: recombinant; tags: N-terminal GST; dsDNA, one strand shown. The procedure, abridged: as §1

Test [15] deals with T10, ETV7 (Homo sapiens, UniProt Q9Y603 1-341).
T10 sequence: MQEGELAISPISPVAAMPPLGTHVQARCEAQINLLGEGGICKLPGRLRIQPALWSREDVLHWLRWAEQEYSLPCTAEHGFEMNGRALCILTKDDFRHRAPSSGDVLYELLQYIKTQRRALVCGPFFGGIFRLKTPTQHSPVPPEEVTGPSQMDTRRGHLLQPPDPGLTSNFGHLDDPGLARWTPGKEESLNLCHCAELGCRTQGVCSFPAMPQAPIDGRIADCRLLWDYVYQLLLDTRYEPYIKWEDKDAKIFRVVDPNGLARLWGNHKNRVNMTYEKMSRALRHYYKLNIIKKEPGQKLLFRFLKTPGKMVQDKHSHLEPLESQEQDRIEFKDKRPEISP
Conditions: protein: recombinant; tags: N-terminal GST; dsDNA, one strand shown. The procedure, abridged: as §1

Test [16] addresses T11, ELF5 (Homo sapiens, UniProt Q9UKW6-2 1-255).
T11 sequence: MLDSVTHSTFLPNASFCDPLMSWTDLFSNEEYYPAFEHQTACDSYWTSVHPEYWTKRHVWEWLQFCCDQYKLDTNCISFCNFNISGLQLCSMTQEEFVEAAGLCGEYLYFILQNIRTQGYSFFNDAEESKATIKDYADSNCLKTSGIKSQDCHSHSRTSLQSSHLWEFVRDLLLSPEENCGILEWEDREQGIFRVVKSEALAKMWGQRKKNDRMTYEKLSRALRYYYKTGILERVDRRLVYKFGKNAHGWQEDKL
Conditions: protein: recombinant; tags: N-terminal GST; dsDNA, one strand shown. Summed up:
as §1

The target of test [17] is T12, ETV3 (Homo sapiens, UniProt P41162-2 1-143).
T12 sequence: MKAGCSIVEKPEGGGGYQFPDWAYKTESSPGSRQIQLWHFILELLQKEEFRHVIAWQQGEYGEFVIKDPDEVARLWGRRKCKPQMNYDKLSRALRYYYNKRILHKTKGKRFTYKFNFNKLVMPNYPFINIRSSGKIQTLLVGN
Conditions: protein: recombinant; tags: N-terminal GST; dsDNA, one strand shown. Summed up:
as §1

In test [18] the target is ETV6 (Homo sapiens, UniProt P41212 1-452). Conditions: protein: recombinant; tags: N-terminal GST; dsDNA, one strand shown. Summed up: as §1
Chain of ETV6 (P41212 whole entry): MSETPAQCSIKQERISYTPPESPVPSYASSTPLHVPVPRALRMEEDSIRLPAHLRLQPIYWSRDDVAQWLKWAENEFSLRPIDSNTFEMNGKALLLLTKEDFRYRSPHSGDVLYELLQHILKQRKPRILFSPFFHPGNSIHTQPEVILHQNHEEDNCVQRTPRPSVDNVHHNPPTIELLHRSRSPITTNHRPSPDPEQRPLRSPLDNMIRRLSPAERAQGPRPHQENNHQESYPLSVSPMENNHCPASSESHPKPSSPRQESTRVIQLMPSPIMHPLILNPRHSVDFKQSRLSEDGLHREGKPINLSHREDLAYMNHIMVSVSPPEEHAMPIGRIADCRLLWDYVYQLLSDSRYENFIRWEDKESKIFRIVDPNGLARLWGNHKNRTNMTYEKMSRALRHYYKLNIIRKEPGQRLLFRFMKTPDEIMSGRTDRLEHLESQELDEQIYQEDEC

Chain of ETV5 (P41161 whole entry): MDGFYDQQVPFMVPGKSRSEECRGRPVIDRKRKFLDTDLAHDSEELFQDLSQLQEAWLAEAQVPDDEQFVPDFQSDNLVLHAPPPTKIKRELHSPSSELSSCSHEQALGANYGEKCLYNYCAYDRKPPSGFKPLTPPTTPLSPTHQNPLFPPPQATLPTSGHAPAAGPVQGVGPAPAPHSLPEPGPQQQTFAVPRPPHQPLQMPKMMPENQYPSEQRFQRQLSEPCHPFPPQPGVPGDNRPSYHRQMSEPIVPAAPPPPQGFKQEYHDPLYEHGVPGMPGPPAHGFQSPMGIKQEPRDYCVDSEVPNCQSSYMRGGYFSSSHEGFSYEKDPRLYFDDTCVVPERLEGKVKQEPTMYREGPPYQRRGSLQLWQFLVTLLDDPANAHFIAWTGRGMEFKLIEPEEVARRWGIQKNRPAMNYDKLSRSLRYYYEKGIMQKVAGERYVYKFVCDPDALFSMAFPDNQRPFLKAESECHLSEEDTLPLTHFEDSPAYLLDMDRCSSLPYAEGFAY
Chain of CRX (O43186 whole entry): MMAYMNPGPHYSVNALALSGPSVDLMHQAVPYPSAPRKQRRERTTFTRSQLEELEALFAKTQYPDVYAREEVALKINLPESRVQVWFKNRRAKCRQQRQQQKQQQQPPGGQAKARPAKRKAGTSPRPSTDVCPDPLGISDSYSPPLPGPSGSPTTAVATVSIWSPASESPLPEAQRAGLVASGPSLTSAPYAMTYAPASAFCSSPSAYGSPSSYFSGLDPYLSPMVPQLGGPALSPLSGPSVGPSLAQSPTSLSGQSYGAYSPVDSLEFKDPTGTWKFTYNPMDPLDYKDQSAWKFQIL
Chain of ETV1 (P50549 whole entry): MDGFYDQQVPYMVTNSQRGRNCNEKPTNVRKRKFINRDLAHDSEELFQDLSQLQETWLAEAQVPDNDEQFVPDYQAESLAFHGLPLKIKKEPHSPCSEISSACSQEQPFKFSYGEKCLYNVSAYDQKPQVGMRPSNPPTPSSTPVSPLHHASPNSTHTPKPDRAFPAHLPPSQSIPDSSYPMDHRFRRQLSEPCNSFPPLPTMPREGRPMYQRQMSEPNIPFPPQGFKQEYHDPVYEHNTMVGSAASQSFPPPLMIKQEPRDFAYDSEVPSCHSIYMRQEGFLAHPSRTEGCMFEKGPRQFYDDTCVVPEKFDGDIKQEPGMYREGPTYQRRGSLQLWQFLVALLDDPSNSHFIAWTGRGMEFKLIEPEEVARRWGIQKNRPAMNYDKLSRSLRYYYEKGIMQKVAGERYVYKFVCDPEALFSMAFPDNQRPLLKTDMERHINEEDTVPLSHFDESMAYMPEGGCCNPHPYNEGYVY
Chain of ELF4 (Q99607 whole entry): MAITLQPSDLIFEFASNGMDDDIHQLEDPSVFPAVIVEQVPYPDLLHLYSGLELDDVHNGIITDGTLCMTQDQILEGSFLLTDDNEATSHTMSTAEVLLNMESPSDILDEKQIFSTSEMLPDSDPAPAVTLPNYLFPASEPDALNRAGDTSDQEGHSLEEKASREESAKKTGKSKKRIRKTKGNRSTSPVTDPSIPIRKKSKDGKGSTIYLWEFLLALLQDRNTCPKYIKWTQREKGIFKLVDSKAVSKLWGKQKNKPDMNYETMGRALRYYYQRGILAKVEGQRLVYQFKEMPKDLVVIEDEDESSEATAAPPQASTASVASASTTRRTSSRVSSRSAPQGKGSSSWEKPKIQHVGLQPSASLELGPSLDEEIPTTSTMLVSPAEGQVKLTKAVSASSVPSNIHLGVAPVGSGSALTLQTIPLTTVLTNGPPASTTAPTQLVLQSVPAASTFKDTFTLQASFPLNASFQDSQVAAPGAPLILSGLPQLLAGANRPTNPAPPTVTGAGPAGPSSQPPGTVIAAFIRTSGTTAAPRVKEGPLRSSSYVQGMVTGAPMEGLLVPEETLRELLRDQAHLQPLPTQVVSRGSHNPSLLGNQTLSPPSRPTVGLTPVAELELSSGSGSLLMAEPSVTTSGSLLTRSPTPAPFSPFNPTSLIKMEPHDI
Chain of HSF1 (Q00613 whole entry): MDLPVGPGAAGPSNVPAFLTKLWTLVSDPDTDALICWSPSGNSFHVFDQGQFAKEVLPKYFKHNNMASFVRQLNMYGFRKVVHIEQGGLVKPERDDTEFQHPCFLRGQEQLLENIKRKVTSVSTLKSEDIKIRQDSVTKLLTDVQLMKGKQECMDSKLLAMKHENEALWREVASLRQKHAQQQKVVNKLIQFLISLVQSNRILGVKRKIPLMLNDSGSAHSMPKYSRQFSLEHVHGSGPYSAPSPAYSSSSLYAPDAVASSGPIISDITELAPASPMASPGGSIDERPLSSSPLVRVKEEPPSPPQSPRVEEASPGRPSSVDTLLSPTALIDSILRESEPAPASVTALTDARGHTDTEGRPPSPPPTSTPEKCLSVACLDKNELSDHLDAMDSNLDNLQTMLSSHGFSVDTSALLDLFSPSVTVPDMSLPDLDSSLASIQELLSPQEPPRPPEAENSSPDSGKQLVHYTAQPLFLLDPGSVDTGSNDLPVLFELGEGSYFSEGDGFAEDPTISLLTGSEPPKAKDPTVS

With ACGGAT, the binding signal is 1.54 fold enrichment (6-mer frequency, TF over GST control) in [1]; 1.32 fold enrichment (6-mer frequency, TF over GST control) in test [2]; 1.18 fold enrichment (6-mer frequency, TF over GST control) in test [3]; 1.38 fold enrichment (6-mer frequency, TF over GST control) in test [4]; 1.19 fold enrichment (6-mer frequency, TF over GST control) in test [5]; 1.12 fold enrichment (6-mer frequency, TF over GST control) in test [6]. Moreover, the binding signal in test [7] is 1.2 fold enrichment (6-mer frequency, TF over GST control); in test [8] it was 1.3 fold enrichment (6-mer frequency, TF over GST control); in test [9] it was 1.61 fold enrichment (6-mer frequency, TF over GST control); in test [10] it was 1.23 fold enrichment (6-mer frequency, TF over GST control); in test [11], 1.11 fold enrichment (6-mer frequency, TF over GST control); in [12], 1.23 fold enrichment (6-mer frequency, TF over GST control). In addition, the binding signal in test [13] was 1.3 fold enrichment (6-mer frequency, TF over GST control); in test [14] it was 1.94 fold enrichment (6-mer frequency, TF over GST control); in test [15], 1.13 fold enrichment (6-mer frequency, TF over GST control); in test [16], 1.34 fold enrichment (6-mer frequency, TF over GST control); in test [17], 1.3 fold enrichment (6-mer frequency, TF over GST control); in test [18], 1.22 fold enrichment (6-mer frequency, TF over GST control).
